Measurements as given in PubChem BioAssay AID1159580 (chemical genetic matrix, 2015).
About 2,000 (36%) of roughly 5,500 compounds were called active. Another 18% or so got no clear call; they are omitted. The list shows a part of the results. Values without a mark were called inactive. Cut-off read from the data, not from the text of the source: active = normalized growth mostly below about 0.91 (no sharp cut-off); inconclusive = no clear call, values can overlap the other calls; inactive = mostly above about 0.92.

Test: chemical genetic growth profiling, strain panel (AID 1159580);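 note: tested at 20 µM; growth read once vehicle control cultures reached saturation at 30 °C; 1 = growth at the plate median or of vehicle wells; lower values mean less growth of the strain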
Settings: growth OD
[1] = S. cerevisiae deletion strains, locus YAL013W, strain DEP1, hits give low values
[2] = S. cerevisiae deletion strains, locus YBR229C, strain ROT2, hits give low values
[3] = S. cerevisiae deletion strains, locus YDL101C, strain DUN1, hits give low values
[4] = S. cerevisiae deletion strains, locus YDL134C, strain PPH21, hits give low values
[5] = S. cerevisiae deletion strains, locus YDR150W, strain NUM1, hits give low values
[6] = S. cerevisiae deletion strains, locus YEL061C, strain CIN8, hits give low values
[7] = S. cerevisiae deletion strains, locus YGR078C, strain PAC10, hits give low values
[8] = S. cerevisiae deletion strains, locus YHR030C, strain SLT2, hits give low values
[9] = S. cerevisiae deletion strains, locus YHR087W, strain rtc3, hits give low values
[10] = S. cerevisiae deletion strains, locus YJR043C, strain POL32, hits give low values
[11] = S. cerevisiae deletion strains, locus YJR075W, strain HOC1, hits give low values
[12] = S. cerevisiae deletion strains, locus YLR039C, strain RIC1, hits give low values
[13] = S. cerevisiae deletion strains, locus YLR058C, strain SHM2 (second series), hits give low values
[14] = S. cerevisiae deletion strains, locus YLR085C, strain ARP6, hits give low values
[15] = S. cerevisiae deletion strains, locus YLR262C, strain YPT6, hits give low values
[16] = S. cerevisiae deletion strains, locus YML094W, strain GIM5, hits give low values
[17] = S. cerevisiae deletion strains, locus YMR219W, strain ESC1, hits give low values
[18] = S. cerevisiae deletion strains, locus YMR263W, strain SAP30, hits give low values
[19] = S. cerevisiae deletion strains, locus YNL153C, strain GIM3, hits give low values
[20] = S. cerevisiae deletion strains, locus YNL298W, strain CLA4 (second series), hits give low values
[21] = S. cerevisiae deletion strains, locus YNL322C, strain KRE1, hits give low values
[22] = S. cerevisiae deletion strains, locus YNR030W, strain Alg12, hits give low values
[23] = S. cerevisiae deletion strains, locus YOL006C, strain TOP1, hits give low values
[24] = S. cerevisiae deletion strains, locus YPL241C, strain CIN2, hits give low values
[25] = S. cerevisiae deletion strains, locus YPR135W, strain CTF4, hits give low values

Compound: C=Cc1c(SC)sc(C(=O)O)c1C
- normalized growth [1]: 0.869 (active)
- normalized growth [2]: 0.766 (active)
- normalized growth (S. cerevisiae deletion strains, locus YCL061C, strain MRC1, hits give low values): 0.746 (active)
- normalized growth [3]: 0.705 (active)
- normalized growth [4]: 1.01
- normalized growth [5]: 0.869
- normalized growth [6]: 0.999
- normalized growth [7]: 0.794 (active)
- normalized growth [8]: 1.05
- normalized growth [9]: 0.761 (active)
- normalized growth (S. cerevisiae deletion strains, locus YJL187C, strain SWE1, hits give low values): 1.05
- normalized growth [10]: 0.807 (active)
- normalized growth [11]: 0.636 (active)
- normalized growth [12]: 0.795
- normalized growth [13]: 0.889 (active)
- normalized growth [14]: 1.05
- normalized growth [15]: 0.776 (active)
- normalized growth [16]: 1.01
- normalized growth [17]: 0.804 (active)
- normalized growth [18]: 0.869 (active)
- normalized growth (S. cerevisiae deletion strains, locus YNL128W, strain TEP1, hits give low values): 1.04
- normalized growth [19]: 0.771 (active)
- normalized growth [20]: 1.02
- normalized growth [21]: 0.865 (active)
- normalized growth [22]: 0.979
- normalized growth [23]: 1.07
- normalized growth [24]: 0.966
- normalized growth [25]: 1.1

Compound: N#CCCC1(CCC#N)c2ccccc2-c2ccccc21
- normalized growth [1]: 0.99
- normalized growth [2]: 1.02
- normalized growth [3]: 1.03
- normalized growth [4]: 1.02
- normalized growth [5]: 1.01
- normalized growth [6]: 1.01
- normalized growth [7]: 1.01
- normalized growth [8]: 1.05
- normalized growth [9]: 1.03
- normalized growth [10]: 1.01
- normalized growth [11]: 1.01
- normalized growth [12]: 1.06
- normalized growth [13]: 1.01
- normalized growth [14]: 1.03
- normalized growth [15]: 1.01
- normalized growth [16]: 1.03
- normalized growth [17]: 1.03
- normalized growth [18]: 1.02
- normalized growth [19]: 1.04
- normalized growth [20]: 1.01
- normalized growth [21]: 1.01
- normalized growth [22]: 1
- normalized growth [23]: 1.08
- normalized growth (S. cerevisiae deletion strains, locus YPL055C, strain LGE1, hits give low values): 1.03
- normalized growth [24]: 1.01
- normalized growth [25]: 1.11
- normalized growth (S. cerevisiae strains, strain wild type, hits give low values): 1.03
